# Results filed as inconclusive are left out. Values without a mark were called inactive. Calls come from the whole dose curve; as a rule, active = well fitted cell-killing curve with a large enough effect in the repeat runs; inconclusive = weak or mixed curves, or effect the other way; inactive = no such curve, though single readings can be large or run the other way.
# Assay: qHTS assay to identify small molecule agonists of the farnesoid-X-receptor (FXR) signaling pathway - cell viability counter screen (AID 743218); note: nearly all actives have a fitted effect of over 45% in size
# Conditions: FXR-bla HEK293T viability, CellTiter-Glo luminescence, 16 h; series mostly up to 62.6 µM; viability change, negative = cytotoxic: at the top concentration
# Text: U.S. Tox21 Program National Center for Advancing Translational Sciences [NCATS] NIH Chemical Genomics Center [NCGC] U.S. Environmental Protection Agency [EPA] National Institutes of Environmental Health Sciences [NIEHS] National Toxicology Program [NTP] U.S. Food and Drug Administration [FDA] Tox21 Assay Overview: The farnesoid-X-receptor (FXR), a nuclear hormone receptor, is highly expressed in liver, intestine, kidney and adrenal cortex. Natural ligands of FXR are the bile acids (Cholic acid, Chenodeoxy cholic acid etc). FXR is an important regulator of diverse metabolic pathways, including the bile acid homeostasis, lipid and glucose metabolisms. FXR regulates the expression of target genes by binding either as a monomer or as a heterodimer with the retinoid X receptor (RXR). Numerous studies have reported that FXR exerts protective function during cholestasis, diabetes, liver regeneration, and cancer. To identify compounds that activate FXR signaling, GeneBLAzer FXR-UAS-bla HEK 293T cell line (Invitrogen, Carlsbad, CA) containing a beta-lactamase reporter gene under the control of a UAS response element was used to screen the Tox21 10K compound library. The cytotoxicity of the Tox21 compound library against the FXR-bla cell line was tested in parallel by measuring the cell viability using CellTiter-Glo assay in the same wells.
# Tox21 Assay Protocol Summary: FXR-bla cells were dispensed at 5000 cells/5uL/well in 1536-well black wall/clear bottom plates using a Multidrop Combi (Thermo Fisher Scientific, Waltham, MA) dispenser. After the assay plates were incubated at 37 C and 5% CO2 for 5 h, 23 nL of compounds dissolved in DMSO, positive controls or DMSO only was transferred to the assay plate by a Pintool station (Kalypsys, San Diego, CA). The assay plates were incubated at 37C for 16 h. After 1 uL of LiveBLAzerTM B/G FRET substrate was added using a Bioraptr Flying Reagent Dispenser (FRD) workstation (Beckman Coulter, Indianapolis, IN), the plates were incubated at room temperature for 2 h, and fluorescence intensity was measured by an Envision plate reader (PerkinElmer, Shelton, CT). For cell viability readout that measures cytotoxicity, 4uL/well of CellTiter-Glo reagent was added into the assay plates using a Bioraptr FRD. After 30 min incubation at room temperature, the luminescence intensity in the plates was measured using a ViewLux plate reader (PerkinElmer).
# % is set by controls: 0 for no effect and ±100 for the full control effect.
row,SMILES,"viability change, negative = cytotoxic"
1,O=C(/C=C/c1ccccc1)NCCO,1.08%
2,CNCc1ccccc1,2.8%
3,CC(Cl)COP(=O)(OCC(C)Cl)OCC(C)Cl (stereo not given),7%
4,CCNC(=O)NCCCOc1cccc(CN2CCCCC2)c1,-14.6%
5,C=CCOc1c(Br)cc(C(C)(C)c2cc(Br)c(OCC=C)c(Br)c2)cc1Br,16.5%
6,Nc1ccc(C(=O)OCC(O)CO)cc1 (stereo not given),15.3%
7,Nc1nc(=O)n([C@@H]2O[C@H](CO)[C@@H](O)[C@@H]2F)cc1I,1.01%
8,CC(=O)OCCCc1ccccc1,11.7%
9,C=C(C)[C@@H]1CC[C@@H](C)C[C@@H]1O,21.5%
10,Cc1cccc(NC(=S)N(C)C)c1,-5.31%
11,Cc1nc2ccccc2c(=O)o1,4.1% [at 81.1 µM]
12,CC(C)CCC(=O)CCC(C)C,0.351%
13,O=[Si]=O,3.05%
14,CCOC(=O)C(=O)c1csc(NC=O)n1,10.1%
15,CC(C)COC(=O)CCCCC(=O)OCC(C)C,2.37%
16,NC(=O)NC(=O)Cc1ccccc1,0.565%
17,O=C(O)c1ccc(OCCN2CCCCC2)cc1,4.6%
18,CC(=O)OCC(=O)[C@@]1(O)[C@H](OC(C)=O)C[C@H]2[C@@H]3CCC4=CC(=O)C=C[C@]4(C)[C@@]3(F)[C@@H](O)C[C@@]21C,-12.5%
19,CCCCC(CC)CNC(=O)CC(C)OC(=O)CCC(=O)O (stereo not given),8.57%
20,COc1ccc(N=Nc2cc(C)c(N=Nc3ccc(S(=O)(=O)O)cc3)cc2OC)cc1,2.58%

row,SMILES,"viability change, negative = cytotoxic"
1,CCCCCCCCCCCCCCCCCCN(C)C,0.28%
2,CCCCC(=O)N(C)C,-12.8%
3,COC(/C=C(\C)CCC=C(C)C)OC,40.9%
4,CC(C)SCc1ccco1,25.1% [at 29.1 µM]
5,NC(Cc1c[nH]c2ccccc12)C(=O)O (stereo not given),6.93%
6,CCOC(=O)OCC/C(SC(=O)OCC)=C(\C)N(C=O)Cc1cnc(C)nc1N,24.6%
7,NS(=O)(=O)c1ccccc1OC(F)(F)F,25%
8,O=CO,0.465% [at 5.95 µM]
9,C=CCOCC(O)CCl (stereo not given),-5.62%
10,CCC1Nc2cc(Cl)c(S(N)(=O)=O)cc2S(=O)(=O)N1 (stereo not given),0.332%
11,CC(=O)Nc1ncc([N+](=O)[O-])s1,-3.58%
12,O=C1c2ccccc2-c2ccccc21,-2.97% [at 81.1 µM]
13,C/C=C(\C)C(=O)OCC/C=C\CC,15.4%
14,OC[C@@H](O)[C@H](O)[C@@H](O)[C@@H](O)CO,22.8%
15,NS(=O)(=O)c1cc2c(cc1Cl)NC(C(Cl)Cl)NS2(=O)=O (stereo not given),-0.577%
16,CNC(=O)C(c1ccccc1)c1ccccc1,7.41%
17,Nc1c(NC/C=C\COc2cc(CN3CCCCC3)ccn2)c(=O)c1=O,15.1% [at 29.1 µM]
18,CCCCCCCCCCCCCC(=O)OC,35.4%
19,O=P(O)(O)OCC(O)CO (stereo not given),4.07%
20,C=C(C)C(=O)OCCCCCCOC(=O)C(=C)C,3.92%

# Source: PubChem BioAssay (Tox21)
